About 83,000 compounds went through this panel and 20% of them were active in at least one assay; those are over-represented in the sample as a whole.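 Single-concentration screen, 48 h exposure, 96-well plates. Endpoint: percent growth. Below 10 = active.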 Values without a mark were called inactive.

The test system of the assay is MDA-MB-468 breast. The assay can be described thus: NCI-60 one-dose screen, 48 h (100 = growth as untreated, 0 = no growth, -100 = all killed). The following applies: 10 µM unless noted.
With `Cc1ccc(S(=O)(=O)NCCCNc2cc(-c3cn(C(C)(C)C)nc3-c3cccc(O)c3)ccn2)cc1`, the growth was 35.5%. With `O=C(N=Nc1c(O)[nH]c2ccccc12)c1cc(-c2ccccc2)on1`, the growth is 109%. Take `Cc1ccc(C2CC(c3cccc(Nc4ccncc4)c3)=Nc3c(N)nc(N)nc3N2)cc1` (stereo not drawn): the growth is 60.2%.
